# Measurements as given in PubChem BioAssay (NCATS).
# Inconclusive results are not listed. The source made the active and inactive calls. Calls follow the shape of the dose curve; as a rule, active = well fitted cell-killing curve with a large enough effect; inconclusive = small, poorly fitted or top-dose-only effect; inactive = flat fitted curve, though single readings scatter.
# Assay: qHTS of pediatric cancer cell lines to identify multiple opportunities for drug repurposing: Primary screen for BT-37 cells (AID 1347094)
# Conditions: BT-37 viability, CellTiter-Glo luminescence, 48 h; series mostly up to 57.3 µM
# Description: Drug repurposing or repositioning has been offered as a strategy for drug development in oncology programs. This approach has special potential for childhood cancers and other rare or orphan diseases, where the expected return on new drug development has been a disincentive to pharmaceuticals. […] In this project we exploit the poly-pharmacology of drugs to discover new indications via phenotypic screening of a panel of 19 well-characterized cell lines derived from solid tumors seen in children and adolescents. The goal is to identify approved drugs with previously unrecognized anticancer properties that has the potential to reveal new mechanisms and biological processes involved in carcinogenesis or drug resistance. We employed a titration-based paradigm (quantitative high-throughput screening or qHTS), where all compounds were tested at multiple concentrations for their effect on cell viability. Concentration-response curves (CRCs) were derived directly from the primary screen, and both potency and efficacy values were used to identify compounds with robust bioactivity profiles. We screened the NIH Chemical Genomics Center (NCGC) Pharmaceutical Collection (NPC) and Mechanism Interrogation Plate (MIPE) small molecule collections of approved and investigational compounds against these cell lines; and measured metabolically active cells after 48 hours of compound treatment as a proxy for cell viability. […] Assay Submitter: Nathalia J. Martinez, National Center for Advancing Translational Sciences, National Institutes of Health, Rockville, MD, USA; email: natalia.martinez@nih.gov Shen, M et al. Quantitative high-throughput phenotypic screening of pediatric cancer cell lines identifies multiple opportunities for drug repurposing. Oncotarget 2017 Dec 19;9(4):4758-4772. PMID 29435139.
# The cells were obtained from University of North Carolina (UNC), Pediatric Preclinical Testing Program (PPT), and Coriell Institute (CI). qHTS cell viability assay: Cells were assayed in growth media at a density of 500-1,000 cells/well. Five microliters of cells were dispensed into 1,536-well, white, solid-bottom, TC-treated plates (Greiner Bio One) using a multidrop dispenser and incubated at 37 degrees C, 5% CO2, under a humidified atmosphere for 5 hours. Twenty-three nanoliters of compounds and controls (neutral control DMSO or positive control bortezomib at final concentration of 2.3 µM) were subsequently transferred by Kalypsys pintool. For primary screens, the MIPE collection was tested at 11-point dilutions (final concentrations range from 0.78 nM to 46 µM) and the NPC collection at 8-point dilutions (final concentrations range from 0.59 nM to 46 µM). Compounds tested in follow-up screens were assayed at 11-point dilutions. Cells were incubated for 48 hours, followed by addition of 3 µL of CellTiter-Glo (Promega). After a 15 min incubation at room temperature, samples were analyzed for luminescence intensity using a ViewLux High-throughput CCD imager equipped with clear filters.
# Potency is read from the fitted curve at half-maximal effect.
row,SMILES,Potency
1,Nc1ccn(C[C@@H](CO)OCP(=O)(O)O)c(=O)n1,inactive
2,O=C1c2cccc(O)c2C(=O)c2c(O)cc(CO)cc21,inactive
3,C[C@](Cc1c[nH]c2ccccc12)(NC(=O)OC1C2CC3CC(C2)CC1C3)C(=O)NC[C@H](NC(=O)CCC(=O)O)c1ccccc1 (stereo not given in full),inactive
4,OC[C@H]1OC(O)C[C@@H](O)[C@H]1O (stereo not given in full),inactive
5,CC(=O)O[C@]1(C(C)=O)CC[C@H]2[C@@H]3C=C(C)C4=CC(=O)CC[C@]4(C)[C@@H]3CC[C@@]21C,4320 nM (active)
6,CC(=O)C1=C(O)C=C2Oc3c(C(C)=O)c(O)c(C)c(O)c3C2(C)C1=O (stereo not given),1370 nM (active)
7,N#Cc1c(NC(=O)c2cccc3ccccc23)sc2c1CCCC2,1090 nM (active)
8,O=c1[nH]c(=O)n([C@H]2C[C@@H](O)[C@@H](CO)O2)cc1C=CBr,inactive
9,CCCCCCCN(CC)CCCC(O)c1ccc(NS(C)(=O)=O)cc1 (stereo not given),inactive
10,CNC(=O)c1cccc(-c2ccc3c(N4CCOC[C@H]4C)nc(N4CCOC[C@H]4C)nc3n2)c1,122 nM (active)
11,CCC(C(=O)O)C1CCC(C)C(C(C)C(O)C(C)C(=O)C(CC)C2OC3(C=CC(O)[C@@]4(CC[C@](C)(C5CC[C@@](O)(CC)C(C)O5)O4)O3)C(C)CC2C)O1 (stereo not given in full),611 nM (active)
12,Cn1cnc(=N)c2[nH]cnc21,1370 nM (active)
13,COc1ccc(CCC(=O)c2c(O)cc(O[C@@H]3O[C@H](CO)[C@@H](O)[C@H](O)[C@@H]3O[C@@H]3O[C@@H](C)[C@H](O)[C@@H](O)[C@@H]3O)cc2O)cc1O,inactive
14,Cc1ccccc1C(=O)Nc1ccc(C(=O)N2CCCC(O)c3cc(Cl)ccc32)c(C)c1 (stereo not given),inactive
15,COc1ccc(C=Cc2cc(OC)c(OC)c(OC)c2)cc1NC(=O)[C@H](N)CO,17.2 nM (active)
16,CC(=O)N1CCN(c2ccc(OCc3nn(C)c(C)c3-c3cccc4c(CCCOc5cccc6ccccc56)c(C(=O)O)n(Cc5cccnc5)c34)cc2)CC1,485 nM (active)
17,Nc1nc(N)c2nc(-c3cccc(O)c3)c(-c3cccc(O)c3)nc2n1,21700 nM (active)
18,CC(=O)N[C@@H]1[C@H](O[C@@H]2c3ccc(c(Cl)c3)Oc3cc4cc(c3O[C@H]3O[C@H](CO)[C@@H](O)[C@H](O)[C@H]3NC(=O)CCCCCCCC(C)C)Oc3ccc(cc3Cl)C[C@H]3NC(=O)[C@H](N)c5ccc(O)c(c5)Oc5cc(O)cc(c5)[C@H](NC3=O)C(=O)N[C@H]4C(=O)N[C@H]3C(=O)N[C@@H]2C(=O)N[C@@H](C(=O)O)c2cc(O)cc(O[C@H]4O[C@H](CO)[C@@H](O)[C@H](O)[C@H]4O)c2-c2cc3ccc2O)O[C@H](CO)[C@@H](O)[C@@H]1O,inactive
19,CC1(C)CC(O)CC(C)(C)N1[O],inactive
20,COc1ccc2c(c1OC)C(=O)OC2[C@H]1c2c(cc3c(c2OC)OCO3)CCN1C (stereo not given in full),611 nM (active)

row,SMILES,Potency
1,Cn1cc(C[C@@H](N)C(=O)O)c2ccccc21,inactive
2,CC(=O)ON=C1C(c2c(O)[nH]c3cc(Br)ccc23)=Nc2ccccc21,6110 nM (active)
3,CN1CCCN(C(=O)c2cccc(-c3ccc(C=C4C(=O)Nc5ccc(Cl)cc54)o3)c2)CC1,6850 nM (active)
4,Cn1cc(CNCC2CCN(c3ncc(C(=O)NO)cn3)CC2)c2ccccc21,109 nM (active)
5,N#CNC(=NCCCCCCOc1ccc(Cl)cc1)Nc1ccncc1,3.9 nM (active)
6,CC[C@]12C=CCN3CC[C@@]4(c5cc([C@@]6(C(=O)OC)C[C@H]7C[C@@H](C(C)(F)F)CN(Cc8c6[nH]c6ccccc86)C7)c(OC)cc5N(C)[C@H]4[C@@](O)(C(=O)OC)[C@H]1OC(C)=O)[C@@H]32,27.3 nM (active)
7,CC(C)NC[C@@H](C(=O)N1CCN(c2ncnc3c2[C@H](C)C[C@H]3O)CC1)c1ccc(Cl)cc1,4320 nM (active)
8,OCC(O)C(O)C(O)CO (stereo not given),inactive
9,O=C(O)CCCCC(CCSCc1ccccc1)SCc1ccccc1 (stereo not given),inactive
10,C=CC[C@@H]1C=C(C)C[C@H](C)C[C@H](OC)[C@H]2O[C@@](O)(C(=O)C(=O)N3CCCC[C@H]3C(=O)O[C@H](C(C)=C[C@@H]3CC[C@H](O)[C@H](OC)C3)[C@@H](C)[C@@H](O)CC1=O)[C@@H](C)C[C@@H]2OC,1720 nM (active)
11,CC[C@H]1OC(=O)[C@H](C)[C@@H](O[C@H]2C[C@@](C)(OC)[C@@H](O)[C@H](C)O2)[C@H](C)[C@@H](O[C@@H]2O[C@@H](C)C[C@H](N(C)C)[C@@H]2O)[C@](C)(O)C[C@@H](C)C(=O)[C@H](C)[C@@H](O)[C@]1(C)O,inactive
12,CC(C)C[C@H](NC(=O)[C@@H](NC(=O)c1cccc(-c2ccccc2)n1)[C@@H](C)O)B(O)O,96.8 nM (active)
13,CCOc1cc2c(c(F)c1OCC)C(=N)N(CC(=O)c1cc(N3CCOCC3)c(OC)c(C(C)(C)C)c1)C2,27300 nM (active)
14,Cc1ccc(O)c(C(CCN(C(C)C)C(C)C)c2ccccc2)c1 (stereo not given),inactive
15,CON=C(C(=O)N[C@@H]1C(=O)N2C(C(=O)O)=C(Cn3ccc(=N)n3CCO)CS[C@H]12)c1csc(N)n1,inactive
16,Cc1ccc([N+](=O)[O-])cc1S(=O)(=O)N(C)N=Cc1cnc2ccc(Br)cn12,38.5 nM (active)
17,COC(=O)[C@@H]1CC2=CC(=O)CC[C@]2(C)[C@@]23O[C@@H]2C[C@@]2(C)[C@H](CC[C@@]24CCC(=O)O4)[C@@H]13,inactive
18,COc1ccc([C@@H]2CNC(=O)C2)cc1OC1CCCC1,27300 nM (active)
19,CCCCC(=O)O[C@]1(C(=O)CO)[C@@H](C)C[C@H]2[C@@H]3CCC4=CC(=O)C=C[C@]4(C)[C@@]3(F)[C@@H](O)C[C@@]21C,inactive
20,C[C@H](CCC(=O)O)[C@H]1CC[C@H]2[C@@H]3[C@H](O)C[C@@H]4C[C@H](O)CC[C@]4(C)[C@@H]3CC[C@]12C,inactive
